The results in this text go back to PubChem BioAssay (NCI).

The panel holds about 83,000 compounds, 20% with a hit somewhere; the sample as a whole holds those more often.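 Note: values are percent growth. 100 is the growth of untreated cells, values between 100 and 0 indicate rising inhibition; between -100 and 0 indicates cell death.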 Values without a mark were called inactive. The source made the active and inactive calls. Rule for the calls: active = growth percent below 10; inactive = the rest.

The subject of this assay is MDA-MB-468 breast. Briefly: NCI-60 one-dose screen, 48 h (100 = growth as untreated, 0 = no growth, -100 = all killed). The settings on record: 10 µM unless noted.
`CSc1ccc(/C(=N/N=C(N)N)c2ccc(Cl)cc2)cc1`: the growth was -36.1% (active).

Consider `COC(=O)c1cc2c(n1Cc1ccccc1)-c1oncc1CCC2`, for which the growth is 63.5%.

Take `C[C@H]1[C@H](C)CC[C@]2(C(=O)Nc3ccc4ncccc4c3)CC[C@]3(C)C(=CC[C@@H]4[C@@]5(C)CCCNC(C)(C)[C@@H]5CC[C@]43C)[C@H]12`: the growth was -55.7% (active).

With `C/C(CC(=O)NNc1ccc([N+](=O)[O-])cc1)=N\Nc1ccc([N+](=O)[O-])cc1`, the growth is 97.7%.

As to `CCCCNC(=O)c1cc(NCc2cc(O)ccc2O)ccc1O`, the growth is 93.6%.

Turning to `CCCCNC(=O)c1cc([N+](=O)[O-])cc(C2CCCCC2)c1O`, the growth was -1.64% (active).

As for `O=C1/C(=C/c2ccccc2[N+](=O)[O-])COc2ccc(O)c(O)c21`, the growth is -58% (active).

Consider `CC(C)c1ccc(C(C)C(=O)N(CC2=C(C(C)c3ccccn3)c3ccccc3C2)C(C)C)cc1` (stereo not given), for which the growth is 24.9%.

For `Cl.Fc1c[c-]c(-c2ccccn2)c(F)c1.[Pt].c1ccc([PH+](c2ccccc2)c2ccccc2[PH+](c2ccccc2)c2ccccc2)cc1`, the growth is -85.8% (active).

`CCNc1nnnn1CC`: the growth was 101%.

In the case of `COC(=O)c1cncc(C(=O)Nc2ccc(-n3cnc4ccccc43)cc2)c1`, the growth is 101%.

In the case of `Cc1ccncc1C(=O)O`, the growth was 101%.

With `COc1cc(NC(=O)C2=C(C)NC(C)=C(C(=O)Nc3cc(OC)c(Cl)cc3OC)C2c2cccc([N+](=O)[O-])c2)c(OC)cc1Cl`, the growth is -11.7% (active).

Take `O=C1NC(=C(Cl)Cl)/C(=N/S(=O)(=O)N2CCCCC2CC2(C(F)(F)F)N=N2)N1` (stereo not given): the growth was -44.8% (active).

Regarding `COc1ccc(OC)c(C(=O)c2oc3ccc(Br)cc3c2N)c1`, the growth was 23.6%.

On to `O=C(N/N=C/c1ccc(Cl)cc1)c1ccc(C(F)(F)F)nc1Nc1cccc(C(F)(F)F)c1`, for which the growth was 16.7%.

`COc1cccc(NC(=O)c2sc3nc(C)c(C(O)c4ccccc4)cc3c2N)c1` (stereo not given): the growth was 14.3%.

Turning to `Cc1cc(=O)n2nnc3cc(C(F)(F)F)ccc3n12`, the growth was 122%.

In the case of `COc1cc(/C=C/C(=O)N2c3ccccc3CC2C)c(OC)c2c1OCO2` (stereo not given), the growth was 86.9%.

For the molecule `CCOC(=O)c1c(SC)nn(-c2cc(=O)[nH]c3ccc(Br)cc23)c1N`, the growth is 115%.

With `COc1ccc(C(c2cc(OC)c(OC)c(OC)c2)N2CCCC2)cc1` (stereo not given), the growth was 54.8%.

Take `COc1ccc(-c2nn(-c3cccc(NC(=O)Nc4ccccc4)c3)cc2-c2ccncc2)cc1Cl`: the growth was 29.4%.

As to `O=c1ccn(C2OC(CO)C(O)C2F)c(=O)[nH]1` (stereo not given), the growth was 105%.

On to `COc1cccc(OC)c1Oc1c(-c2nc3ccccc3s2)c(C)nn1-c1ccccc1`, for which the growth was 71.2%.

Consider `CCCCN(C=S)CCCC`, for which the growth was 101%.

In the case of `CNCCNc1nc2ccccc2c2c(=O)c3cccc(OC)c3sc12`, the growth is 20.9%.

With `CN(C)CC1C(=O)O[C@H]2[C@H]1CC/C(COC(=O)NCc1ccc(Cn3c(=O)sn(CCCI)c3=O)cc1)=C\CC[C@@]1(C)O[C@@H]21` (stereo not given in full), the growth was -73.3% (active).

With `COc1cc(C(=O)Nc2cc(O)c(C/C=C(\C)CCC=C(C)C)c(O)c2)cc2c1O[C@]1(C)CC[C@@H](O)C(C)(C)[C@H]1C2`, the growth was 3.89% (active).

For the molecule `COc1cc2oc(-c3ccc(O)cc3)cc(=O)c2c(O)c1-c1c(OC)cc(O)c2c(=O)cc(-c3ccc(O)cc3)oc12`, the growth is 36.1%.

As for `Nc1nc(N)c(N=Nc2c(Br)cc(S(N)(=O)=O)cc2Br)c(N)n1`, the growth was 54%.

On to `CN(C)C(=O)Nc1nc2cc(Cl)c(Cl)cc2[nH]1`, for which the growth was -13.4% (active).

As to `COc1ccc(/C=C/C(=O)/C=C(/C=C/c2ccc(OC)c(OC)c2OC)OB(F)F)c(OC)c1OC`, the growth is 39.1%.

In the case of `Cn1c(=O)c2[nH]c(CCCc3nc4c([nH]3)c(=O)n(C)c(=O)n4C)nc2n(C)c1=O`, the growth was 103%.

`COc1ccc(N2C(=O)c3cc(Cl)ccc3NC2SCc2ccccc2)cc1` (stereo not given): the growth was 98.1%.

For `CN1CCN(Cc2ccc(C(=O)Nc3cncc(C#Cc4cnc(N)c5ccccc45)c3)cc2C(F)(F)F)CC1`, the growth is -61.9% (active).

As to `NC1=Nc2ccccc2N(O)N1`, the growth is 102%.

As for `CC(CN1CCCCC1)C(=O)c1ccccc1` (stereo not given), the growth is 105%.

As for `CC[C@@H](c1ccc(O)c(O)c1)[C@@H](CC)c1ccc(O)c(O)c1`, the growth was 53.1%.

`O=C1c2ccccc2C(=O)c2c([N+](=O)[O-])ccc(Cl)c21`: the growth was -5.53% (active).

As to `COc1cc2nc(Cl)nc(Nc3cccc(C(=O)/C=C/c4ccc(Br)cc4)c3)c2cc1OC`, the growth is 85.7%.
